From PubChem BioAssay (NCATS)
Values joined by “and” are separate entries in the source; they are usually repeats but may differ in a detail not shown here. Identical values can stand only once. Results filed as inconclusive are left out. Active and inactive are the calls of the source. Calls come from the whole dose curve; as a rule, active = well fitted curve in the direction sought with a large enough effect; inconclusive = small, poorly fitted or top-dose-only effect, or another doubt; inactive = no such curve, though single readings can be large; an effect the other way counts as inactive or inconclusive.

Experiments:
[1] = qHTS of pediatric cancer cell lines to identify multiple opportunities for drug repurposing: Primary screen for Rh18 cells (AID 1347102); note: nearly all actives have a fitted effect of over 65% in size; note: potency is the fitted concentration of half-maximal effect
How it was run: (§1)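 Cells (500-1,000/well) rested 5 h, then received compounds for 48 h; metabolically active cells were measured by CellTiter-Glo luminescence. Final concentrations spanned up to 46 µM (MIPE, 11-point) or 0.59 nM-46 µM (NPC, 8-point) in primary screens, 11-point in follow-ups.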

[2] = qHTS of pediatric cancer cell lines to identify multiple opportunities for drug repurposing: Primary screen for OHS-50 cells (AID 1347103); note: nearly all actives have a fitted effect of over 40% in size; note: potency is the fitted concentration of half-maximal effect
How it was run: as §1

[3] = qHTS of pediatric cancer cell lines to identify multiple opportunities for drug repurposing: Primary screen for RD cells (AID 1347104); note: nearly all actives have a fitted effect of over 55% in size; note: potency is the fitted concentration of half-maximal effect
How it was run: (§2)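 Cells plated at 500-1,000/well in growth medium, compounds added after 5 h. MIPE tested at 11 points (from 0.78 nM), NPC at 8 points (from 0.59 nM). CellTiter-Glo luminescence after 48 h; concentration-response curves from primary screen.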

[4] = qHTS of pediatric cancer cell lines to identify multiple opportunities for drug repurposing: Primary screen for Rh30 cells (AID 1347107); note: series mostly up to about 46 µM; nearly all actives have a fitted effect of over 75% in size
How it was run: as §1

[5] = qHTS of pediatric cancer cell lines to identify multiple opportunities for drug repurposing: Primary screen for Rh41 cells (AID 1347108); note: nearly all actives have a fitted effect of over 70% in size; note: potency is the fitted concentration of half-maximal effect
How it was run: as §2

[6] = qHTS of pediatric cancer cell lines to identify multiple opportunities for drug repurposing: Primary screen for control Hh wild type fibroblast cells (AID 1347106); note: nearly all actives have a fitted effect of over 55% in size; note: potency is the fitted concentration of half-maximal effect
How it was run: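 Cells (500-1,000/well) in growth media were settled 5 h at 37 degrees C, then given compounds for 48 h. Viability was read as CellTiter-Glo luminescence. Primary runs used MIPE at 11 points (0.78 nM-46 µM) and NPC at 8 points (0.59 nM-46 µM); follow-ups used 11 points.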

[7] = qHTS of pediatric cancer cell lines to identify multiple opportunities for drug repurposing: Confirmatory screen for NB1643 cells (AID 1347109); note: nearly all actives have a fitted effect of over 45% in size; note: potency is the fitted concentration of half-maximal effect
How it was run: as §1

[8] = qHTS of pediatric cancer cell lines to identify multiple opportunities for drug repurposing: Confirmatory screen for A673 cells (AID 1347110);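 note: cells exposed to compound for 48 h before the viability read; nearly all actives have a fitted effect of over 65% in size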; note: potency is the fitted concentration of half-maximal effect
How it was run: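 qHTS titration format: primary MIPE 0.78 nM-46 µM (11 pts), NPC 0.59 nM-46 µM; confirmation 11 pts. 48 h, CTG luminescence.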

[9] = qHTS of pediatric cancer cell lines to identify multiple opportunities for drug repurposing: Confirmatory screen for BT-12 cells (AID 1347112); note: nearly all actives have a fitted effect of over 55% in size; note: potency is the fitted concentration of half-maximal effect
How it was run: as §1

[10] = qHTS of pediatric cancer cell lines to identify multiple opportunities for drug repurposing: Primary screen for MG 63 (6-TG R) cells (AID 1347105); note: nearly all actives have a fitted effect of over 50% in size; note: potency is the fitted concentration of half-maximal effect
How it was run: as §2

Measured: Potency

NCCCCNCCCN
active: [5] 23.5 µM
inactive: [1] | [2] | [3] | [4]

C[Se]CCC(N)C(=O)O (stereo not given)
inactive: [1] | [2] | [3] | [5]

CN(C)c1ccc2nc3ccc(=[N+](C)C)cc-3sc2c1
active: [1] 7.43 µM and 3.35 µM | [2] 1.37 µM and 872 nM | [3] 2.35 µM and 3.76 µM | [6] 11.9 µM | [5] 5.9 µM and 6.68 µM | [7] 3.29 µM | [8] 8.27 µM | [9] 1.04 µM

Clc1ccc(C(Cn2ccnc2)OCc2ccsc2Cl)c(Cl)c1 (stereo not given)
inactive: [6] | [4] | [5]
active: [1] 37.6 µM | [2] 24.3 µM | [7] 14.7 µM | [8] 20.8 µM | [9] 16.5 µM

Cc1ccc(NC(=O)c2ccc(CN3CCN(C)CC3)cc2)cc1Nc1nccc(-c2cccnc2)n1
active: [2] 17.4 µM
not listed: [3] | [9]
inactive: all other assays above

Nc1nc(Cl)nc2c1ncn2[C@H]1C[C@H](O)[C@@H](CO)O1
inactive: [1] | [5] | [9]
active: [2] 15.3 µM | [10] 29.6 µM | [7] 2.08 µM | [8] 3.69 µM

Cc1ccc(Nc2nccc(N(C)c3ccc4c(C)n(C)nc4c3)n2)cc1S(N)(=O)=O
inactive: [6] | [4]
active: [1] 16.6 µM | [2] 5.5 µM | [10] 0.0668 µM

CN(C)CCc1c[nH]c2ccc(Cn3cncn3)cc12
inactive: [1] | [2] | [3] | [5]

O=C1NC(=O)C(c2ccccc2[N+](=O)[O-])=C1Nc1ccc(O)c(Cl)c1
inactive: [1] | [2] | [3] | [5]

COc1cc(C(C)=O)ccc1OCCCN1CCC(c2noc3cc(F)ccc23)CC1
active: [2] 21.7 µM and 19.5 µM
not listed: [3] | [9]
inactive: all other assays above

CC(C)c1nc(CN(C)C(=O)N[C@H](C(=O)N[C@@H](Cc2ccccc2)C[C@H](O)[C@H](Cc2ccccc2)NC(=O)OCc2cncs2)C(C)C)cs1
inactive: [3] | [6]

CN(C)C(=O)[C@H](O)[C@H](Cc1ccccc1)NC(=O)c1cc2cc(Cl)ccc2[nH]1
inactive: [2] | [6]

COC(=O)C1=C(C)NC(C)=C(C(=O)OCCCN2CCC(c3ccccc3)(c3ccccc3)CC2)C1c1cccc([N+](=O)[O-])c1 (stereo not given)
inactive: [1] | [3] | [6] | [4] | [5]
